Test results taken from PubChem BioAssay (NCI).
Compounds without any hit were thinned out: in the full panel of roughly 79,000, 15% have a hit. Unmarked numbers belong to inactive results. Calls of active or inactive are those of the source. Rule as the data show it: active = growth inhibition above about 70%; inactive = the rest. Where a SMILES comes first, the peptide text is derived from it. The star is where a group is joined. Trt = c1ccc(C(c2ccccc2)(c2ccccc2)*)cc1; OtBu = CC(C)(C)O*

Assays:
[1] = NCI Yeast Anticancer Drug Screen. Data for the rad50 strain (AID 155);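 also: 0% = growth of vehicle-only cultures of the same strain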; conditions: S. cerevisiae rad50 strain growth inhibition, stronger effect = higher value
Outline: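 Relative growth inhibition (compound vs vehicle) was measured in yeast with a defined repair-gene alteration.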

[2] = NCI Yeast Anticancer Drug Screen. Data for the mec2-1 strain (AID 157); conditions: S. cerevisiae mec2-1 strain, stronger effect = higher value
Outline: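 Readout is yeast growth inhibition, normalised to vehicle-treated controls, in the mec2-1 strain exposed to compound.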

[3] = NCI Yeast Anticancer Drug Screen. Data for the sgs1 mgt1 strain (AID 161);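 also: 0% = growth of cultures given vehicle only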; conditions: S. cerevisiae sgs1 mgt1 strain, stronger effect = higher value
Outline: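 This yeast growth screen uses a strain with defined DNA-repair lesions; compound-treated growth is compared with vehicle-treated growth.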

[4] = NCI Yeast Anticancer Drug Screen. Data for the cln2 rad14 strain (AID 165);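 also: 0% = growth equal to vehicle treated cultures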; conditions: S. cerevisiae cln2 rad14 strain, stronger effect = higher value
Outline: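 Relative to vehicle controls, growth inhibition of compound-treated cln2 rad14 yeast was recorded.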

[5] = NCI Yeast Anticancer Drug Screen. Data for the bub3 strain (AID 167); conditions: S. cerevisiae bub3 mutant strain, stronger effect = higher value
Outline: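 Screening used yeast with an engineered genetic alteration affecting cell cycle control. Compound-exposed cultures were compared with vehicle cultures, and reduced growth was taken as inhibition.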

[6] = NCI Yeast Anticancer Drug Screen. Data for the mlh1 rad18 strain (AID 175); conditions: S. cerevisiae mlh1 rad18 strain growth inhibition, stronger effect = higher value
Outline: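 Test agents were incubated with a yeast strain of defined genotype (DNA damage repair defect). Inhibition of growth was derived by comparison with vehicle-exposed cultures.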

[7] = at 5.0 µM (retest, dose inferred, filed as 0.5)
[8] = at 50.0 µM (retest, dose inferred, filed as 5.0)

SMILES	growth inhibition [1, 7]	growth inhibition [1, 8]	growth inhibition ([1]; at 50.0 µM)	growth inhibition [2, 7]	growth inhibition [2, 8]	growth inhibition ([2]; at 50.0 µM)	growth inhibition [3, 7]	growth inhibition [3, 8]	growth inhibition ([3]; at 50.0 µM)	growth inhibition [4, 7]	growth inhibition [4, 8]	growth inhibition ([4]; at 50.0 µM)	growth inhibition [5, 7]	growth inhibition [5, 8]	growth inhibition ([5]; at 50.0 µM)	growth inhibition [6, 7]	growth inhibition [6, 8]	growth inhibition ([6]; at 50.0 µM)
Cc1ccc(C(=O)/C=C/c2ccccc2)cc1	8%	42%	52%	-6%	14%	13.7%	1%	38%	36.6%	0%	-22%	-22%	6%	19%	9.3%	2%	24%	82.1% (active)
CS(=O)(=O)N1C(=O)C2C3CCC(O3)C2C1=O (configuration not stated)	-142%	91% (active)	73.5% (active)	-46%	71% (active)	57.7%	-61%	52%	26.4%	-56%	73% (active)	19.5%	-74%	64%	40.8%	-145%	75% (active)	42.6%
CCOC(=O)C1=C(c2ccccc2)SC(c2ccccc2)N(C(C)C)C1=O (configuration not stated)	8%	67%	90.3% (active)	13%	51%	88% (active)	15%	81% (active)	94.5% (active)	12%	63%	83.6% (active)	4%	68%	87.7% (active)	9%	76% (active)	88.1% (active)
COc1cc(C(=O)OCC(C)C)ccc1O	3%	33%	15.1%	3%	4%	6.2%	2%	8%	2.8%	2%	14%	-16.1%	96% (active)	98% (active)	45.3%	-5%	13%	3.3%
[N-]=[N+]=NC1=CC(=O)c2cccc3cccc1c23	45%	99% (active)	80.8% (active)	31%	99% (active)	86.5% (active)	65%	99% (active)	87.6% (active)	47%	98% (active)	80.1% (active)	32%	99% (active)	89% (active)	72% (active)	99% (active)	89.5% (active)
N#Cc1c(N)nc2c(N=Nc3ccccc3)c(N)nn2c1Nc1ccccc1	-2%	38%	51.5%	-2%	39%	16.4%	19%	85% (active)	79.2% (active)	1%	5%	16.4%	-5%	31%	-30.6%	-4%	55%	76.1% (active)
CCC(Cl)COP(=O)(OC(c1ccc(Cl)c(Cl)c1)P(=O)(OCC(Cl)CC)OCC(Cl)CC)C(CC)CCl (configuration not stated)	6%	71% (active)	86.7% (active)	-81%	45%	96.2% (active)	-3%	45%	94.2% (active)	-4%	57%	83.5% (active)	-2%	57%	79.5% (active)	6%	80% (active)	94.2% (active)
CC(C)(C)OC(=O)CNC(=O)C(Cc1ccccc1)NC(=O)C(N)CSC(c1ccccc1)(c1ccccc1)c1ccccc1 (stereo not drawn) (H-Cys(Trt)-Phe-Gly-OtBu; configuration not given here)	-3%	16%	59.2%	-5%	53%	82.2% (active)	0%	41%	76.5% (active)	-5%	48%	41.3%	1%	34%	17.9%	-3%	45%	73.3% (active)
COc1cc(C(c2cc3c(cc2O)OCO3)N2CCN(C(c3ccc(O)c(OC)c3)c3cc4c(cc3O)OCO4)CC2)ccc1O (configuration not stated)	-1%	98% (active)	99.2% (active)	3%	99% (active)	99.3% (active)	-3%	97% (active)	99.5% (active)	2%	82% (active)	96.7% (active)	-1%	99% (active)	99% (active)	2%	98% (active)	98.5% (active)
Cc1ccc(S(=O)(=O)N/N=C/Cc2ccccc2)cc1	2%	96% (active)	87.5% (active)	-13%	98% (active)	7%	3%	98% (active)	79.8% (active)	-3%	95% (active)	11.6%	-5%	97% (active)	12.1%	28%	98% (active)	85.3% (active)
CCOC(=O)C1=C(N)OC(c2ccccc2)=C(C#N)C1c1ccc(C)cc1 (configuration not stated)	8%	90% (active)	96.1% (active)	4%	91% (active)	97% (active)	11%	92% (active)	97.3% (active)	0%	86% (active)	96.6% (active)	-4%	87% (active)	96.3% (active)	3%	90% (active)	96.5% (active)
N#C/C(=C/c1ccccc1B(O)O)C(=O)O	-151%	-5%	71.4% (active)	-49%	-36%	17%	-61%	-40%	31.3%	-62%	-58%	13.1%	-77%	-96%	-8.9%	-140%	-65%	65.8%
CCCCN1CCN(c2ccc([N+](=O)[O-])c3no[n+]([O-])c23)CC1	97% (active)	99% (active)	90.5% (active)	94% (active)	99% (active)	93.2% (active)	90% (active)	99% (active)	90.2% (active)	43%	98% (active)	88.2% (active)	58%	98% (active)	91.2% (active)	96% (active)	99% (active)	90.5% (active)
CN(C)c1ccc(-c2c(C#N)c(S)n(NS(=O)(=O)c3ccccc3)c(=O)c2C#N)cc1	94% (active)	96% (active)	35.4%	31%	95% (active)	75.3% (active)	38%	95% (active)	61.2%	50%	69%	31.8%	45%	93% (active)	58.1%	91% (active)	94% (active)	60.7%
Cc1cc(Cc2cccc(Cl)c2)ccc1O	-8%	99% (active)	99.5% (active)	-34%	99% (active)	99.7% (active)	-2%	99% (active)	99.3% (active)	-21%	99% (active)	99.4% (active)	-20%	99% (active)	99.6% (active)	-8%	99% (active)	99.5% (active)
NC(=O)c1ccc[n+](CC(=O)Nc2ccc(Cl)cc2)c1	2%	-3%	5.6%	-9%	-4%	-1.35%	-5%	-28%	-7.2%	-1%	-6%	-57.3%	0%	-11%	31%	11%	4%	-13.9%
CC(N1CCOCC1)C(O)(c1ccccc1)c1ccccn1 (configuration not stated)	3%	10%	-19.4%	-1%	-15%	-35.9%	-4%	-15%	-32.6%	24%	-1%	60.2%	-2%	-15%	-42.4%	4%	19%	2.75%
Nc1ccc(SCCCc2c(N)nc(N)nc2N)cc1	-8%	4%	57.5%	1%	-8%	92.2% (active)	27%	11%	20.6%	-16%	-17%	91.8% (active)	-9%	-12%	95% (active)	6%	32%	82.2% (active)
O=C(O)C(Cc1cc(I)c(O)c(I)c1)c1ccccc1 (configuration not stated)	-14%	29%	60.1%	-1%	34%	19.2%	-25%	38%	16.8%	-5%	41%	32.6%	-4%	29%	21.9%	0%	45%	57.5%
